# Source: PubChem BioAssay (Broad Institute)
# Rows were chosen to be rich in hits. Some 3% of all compounds tested hit in one or more screens of this group.
# MITF act – activators of MITF-driven TRPM1 promoter reporter, primary screen, cell-based, SK-MEL-5, luciferase, single point; SK-MEL-5 TRPM1-promoter luciferase, 24 h; % of positive control, neutral wells = 0; AID 588334, 2011; activation, % at 12.5 µM; hit rate 0.75% among 300,000;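 active = mean activation of at least 80% with every replicate also reaching 80%; inconclusive = mean reaches 80% but some replicate falls short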;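 also: 0% = neutral control wells and 100% = parthenolide positive control wells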
# Wnt act – Wnt/beta-catenin pathway activators, primary screen, cell-based, plate reader, single point; Wnt/beta-catenin reporter cell assay, activator; activation, % at 9.35 µM; hit rate 1.2% among 300,000; in the data active = activation above about 30%, passing the limit was not always enough; inconclusive = no clear call, values can overlap the other calls;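 also: 0% = neutral control wells and 100% = positive control wells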
# Statin myotox sup – suppressors of statin myotoxicity in C2C12 myotubes, primary screen, cell-based, single point, plate reader; C2C12 myotubes + simvastatin, ATP luminescence, 48 h; scaled: DMSO 0, geranylgeraniol control 100; rescue of ATP level, % at 7.49 µM; hit rate 0.78% among 330,000;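 active = mean ATP rescue above about 67%, or every replicate alone reaching that limit, limit read from the data, passing the limit was not always enough; inconclusive = no clear call, values can overlap the other calls; inactive = mean under the limit and some replicate under it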;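 also: myotubes were challenged with 10 µM simvastatin during compound exposure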
# esBAF inh – Bmi1 luciferase reporter increase in mESCs, primary screen, esBAF inhibitor project, mouse ES cells, Bmi1 luciferase knock-in, single point; AID 602393, 2012; reporter increase, % at 12.5 µM; 24 h; 100% = twice the neutral-well signal; hit rate 2% among 350,000; in the data active = activation above about 40%; inconclusive = no clear call, values can overlap the other calls;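 also: 0% = median of the plate's neutral control wells and 100% = double that signal; a rise in the Bmi1 reporter signal indicates esBAF inhibition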
# An asterisk follows results filed as active; ? = inconclusive; / = not tested or not shown.
SMILES,MITF act,Wnt act,Statin myotox sup,esBAF inh
C/C=C/c1ccc2c(c1)O[C@@H](CN(C)C(=O)Cc1ccccc1)[C@@H](C)CN([C@@H](C)CO)S2(=O)=O,/,/,18,-6
COc1ccc(S(=O)(=O)N2CCN(CC(O)CN3CCOCC3)CC2)cc1 (stereo unspecified),0,53*,-11,-12
Cc1ccc2nc(-c3ccc(-c4cccc(Cl)c4)cc3)c(NCc3ccccc3)n2c1,29,6,85*,4
COc1cccc(S(=O)(=O)N[C@@H]2CC[C@H](CC(=O)NC3CCC3)O[C@@H]2CO)c1,/,/,7,0
O=C1O/C(=C/C(=O)N2CCOCC2)c2ccccc21,-16,/,74*,-2
COc1cccc(C#Cc2cnc3c(c2)C(=O)N([C@H](C)CO)C[C@@H](C)[C@H](CN(C)C(=O)C2CCOCC2)O3)c1,/,/,4,-2
O=S(=O)(N[C@H]1CC[C@H](CCNS(=O)(=O)c2ccccc2Cl)O[C@H]1CO)c1ccccc1,/,/,-5,-2
COc1ccc(C2=NN(CN3C(=O)C(=O)c4ccccc43)C(c3ccc(OC)cc3)C2)cc1 (stereo unspecified),56,54*,/,/
c1ccc(Cn2c(-c3ccco3)nc3nc4ccccc4nc32)cc1,90*,38*,/,/
O=C(Nc1ccccc1)[C@H]1[C@H](CO)[C@H]2Cn3c(cccc3=O)[C@H]2N1C(=O)C1CCCC1,/,/,-4,0
Cc1ccc(Nc2nc(N)nc(CSCCO)n2)cc1,41,29,-8,?
C[C@@H]1CN([C@@H](C)CO)C(=O)c2cc(-c3ccc(C#N)cc3)cnc2O[C@H]1CN(C)Cc1cccnc1,/,/,3,-10
CCOC(=O)c1c(C)[nH]c(C(C)=NNC(=O)c2cccs2)c1C,/,61*,10,77*
COc1ccc(CNC(=O)/C=C/c2cc3c(cc2Br)OCO3)cc1,7,/,86*,-4
C[C@@H]1CN([C@H](C)CO)C(=O)c2cccc(NC(=O)Nc3ccc(C(F)(F)F)cc3)c2O[C@@H]1CN(C)C(=O)Nc1ccc(C(F)(F)F)cc1,/,/,-32,-1
CCCc1ccc(OCc2ccc(C(=O)OC)o2)c(OC)c1,34,19,-8,43*
C[C@@H]1CCCCO[C@@H](CN(C)CC2CCCCC2)[C@H](C)CN([C@@H](C)CO)C(=O)c2cc(NS(=O)(=O)c3ccc(F)cc3)ccc2O1,/,/,-70,2
Clc1cc(Cl)c2nc(N3CCCCC3)sc2c1,70,60*,-8,53*
N#C/C(=C\c1cccs1)c1nc2ccccc2[nH]1,15,/,/,/
COC(=O)c1sc(NC(=O)c2ccoc2C)nc1C,/,10,-11,49*
COCCNC(=O)C[C@H]1CC[C@H]2[C@H](COc3ccc(NC(=O)C4CCCC4)cc3C(=O)N2C)O1,/,/,-5,5
COCC#Cc1ccc2c(c1)O[C@@H](CN(C)S(=O)(=O)c1ccc(F)cc1)[C@H](C)CN([C@H](C)CO)S2(=O)=O,/,/,-40,-3
Cc1cccnc1NC(=O)c1c(O)c2cccc3c2n(c1=O)CCC3,-24,-4,/,-10
Cc1ccc(NC(=O)CCc2c(C)nn(-c3ccc(N4CCCCC4)nn3)c2C)cc1C,51,20,-11,1
CCN1CCN(C(=O)c2cc3ccc(OC)cc3[nH]2)CC1,95*,11,3,29
SMILES,MITF act,Wnt act,Statin myotox sup,esBAF inh
OC1c2cc(Br)ccc2N=C2CCCCCN21 (stereo unspecified),/,-3,-2,44*
CCOC(=O)N1CCC(Nc2ncnc3c2cnn3-c2ccccc2)CC1,1,/,-7,6
COc1cccc(NC(=O)c2nn(C)cc2Br)c1,41,/,-6,55*
COc1ccc(C(CCN2CCOCC2)c2c(O)cc(OC)cc2OC)cc1 (stereo unspecified),10,-1,-11,-4
COc1ccccc1C(=O)Nc1nnc(C)s1,32,/,/,/
Cc1ccc(C(=O)NC(=S)Nc2cccnc2Cl)cc1,145*,41*,-6,23
C/C=C/c1cnc2c(c1)C(=O)N([C@@H](C)CO)C[C@H](C)[C@@H](CN(C)Cc1cccc(C(=O)O)c1)O2,/,/,3,-2
CNC(=O)C[C@@H]1CC[C@@H]2[C@@H](COc3ccc(NC(=O)Nc4ccccc4)cc3C(=O)N2C)O1,/,/,14,2
O=C(Nc1ccc(Cl)cc1)Nc1cccc2nsnc12,25,?,-12,91*
CCOc1ccc2nc(SCC(=O)NNC(=O)c3ccco3)c(C)cc2c1,/,-3,-16,-8
O=C(c1cc(COc2ccc(F)cc2Cl)on1)N1C[C@H]2CC[C@H]1C2,78,0,-3,43*
